Experimental findings from PubChem BioAssay (NCATS) are described below.

“And” between values parts separate entries of the source, which are not always exact repeats. Equal values may be shown once. Records with an inconclusive call do not appear. The source holds several records for some structures; these can differ, active in one and inactive in another. The source made the active and inactive calls. Unless noted, calls follow the shape of the dose curve; as a rule, active = well fitted curve in the direction sought with a large enough effect; inconclusive = small, poorly fitted or top-dose-only effect, or another doubt; inactive = no such curve, though single readings can be large; an effect the other way counts as inactive or inconclusive.

Assay [1] can be described thus: qHTS of Trypanosoma Brucei Inhibitors: LOPAC Validation (AID 624147). Also: 0% is about no effect. In a few lines: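 In this concentration-response screen, enzyme-free wells defined baseline while DMSO plates tracked drift. Each reaction combined TbPYK, substrate, compound and 130 uM ADP for 45 min at room temperature. Kinase-Glo Plus luminescence gave the signal.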
On the technique in general: Quantitative high-throughput screening tests each substance at several concentrations.

Assay [2] addresses Glucagon-like peptide 1 receptor (Homo sapiens) (UniProt P43220). Put plainly: qHTS of GLP-1 Receptor Agonists: LOPAC Validation (AID 624148).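 Also: 0% is about no effect; higher luminescence signal means agonism.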 The essentials: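 HEK293 cells stably co-expressing GLP-1R and a cAMP-responsive luciferase reporter, plated 12 hours before compound, then incubated 4-6 hr at 37 deg C. Luminescence read 12 min after detection reagent.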
A short description of assay [3]: qHTS of Nrf2 Activators: LOPAC Validation (AID 624149). Also: 0% is about no effect. In a few lines: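 Following overnight seeding in 5% FBS OPTI-MEM, AREc32_Fluc cells receive compounds for a 24 hr incubation at 37 deg C with 5% CO2. Steady-Glo is added, and after 30 min at RT luminescence is recorded.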
Assay [4] is described as follows: HTS Assay for Allosteric Antagonists of the Human D2 Dopamine Receptor: Hit Validation in HTRF (AID 624455).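 Also: stable D1 dopamine receptor cell line scored for blocking the D1 response; % is scaled to controls: 0 for no effect and ±100 for the full control effect.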 In a few lines:
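Validation of hits used D1 receptor stably expressed in cells with HTRF detection of response inhibition; origin screen measured calcium flux following EC80 dopamine in a force-coupled, inducible Hek293 Trex D2 cell line.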
(TR-FRET usually uses a lanthanide donor and a delayed reading to cut background.)

A short description of assay [5]: qHTS assay for environmental chemicals that activate the Aryl hydrocarbon Receptor (AhR) signaling pathway (AID 651777). Also: % of control where 0% means no effect; nearly all actives have a fitted effect of over 15% in size. The settings on record: 1A2-DRE human hepatoma cells, luciferase, 24 h; activation: stronger effect = higher value. In a few lines:
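Induction of CYP1A2 transcription through AhR is detected by luciferase in 1A2-DRE hepatoma cells. Compounds or DMSO act for 24 hr at 37 C before a 30 min One-Glo step at room temperature.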

In assay [6] the target is Peroxisome proliferator-activated receptor alpha (Homo sapiens) (UniProt Q07869). The experiment in a line: qHTS assay for small molecule agonists of the peroxisome proliferator-activated receptor alpha (PPARalpha) signaling pathway (AID 651778). Also: % of control where 0% means no effect. The settings on record: PathHunter PPARalpha complementation, chemiluminescence, 6 h; max response: stronger effect = higher value. The essentials: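 Enzyme-fragment complementation assay in which ligand-bound PPARalpha translocates and forms an active enzyme that generates chemiluminescence. Cells were plated overnight, exposed to compound for 6 hr at 37 C, and then given detection reagent for 60 min at room temperature.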
Sequence of Peroxisome proliferator-activated receptor alpha (Homo sapiens) (Q07869 whole entry, looked up, the tested form may be a part): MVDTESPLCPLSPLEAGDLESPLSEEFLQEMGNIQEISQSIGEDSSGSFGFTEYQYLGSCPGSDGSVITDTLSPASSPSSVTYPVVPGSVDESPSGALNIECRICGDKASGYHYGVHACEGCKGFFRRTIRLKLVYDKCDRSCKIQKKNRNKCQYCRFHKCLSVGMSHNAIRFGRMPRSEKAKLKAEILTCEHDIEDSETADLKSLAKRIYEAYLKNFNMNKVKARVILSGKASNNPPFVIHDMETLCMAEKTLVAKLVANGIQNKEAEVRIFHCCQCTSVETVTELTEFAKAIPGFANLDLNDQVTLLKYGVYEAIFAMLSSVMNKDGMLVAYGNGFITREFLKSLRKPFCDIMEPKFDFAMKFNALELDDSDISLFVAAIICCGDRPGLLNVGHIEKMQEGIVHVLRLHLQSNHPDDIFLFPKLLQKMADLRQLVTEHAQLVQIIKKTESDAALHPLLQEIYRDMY

The nature of assay [7]: Cytotoxicity counterscreen for NFkB agonists and antagonists (AID 624476).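 Also: cells exposed to compound for 48 hours.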 Also: potency is read from the fitted curve at half-maximal effect. Background: The purpose of a counterscreen is to sort out artefacts and off-target activity.
Assay [8] can be described thus: qHTS Assay for Identification of Small Molecule Antagonists for NFkB Signaling Pathway. (AID 624479; calls by dose curve;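 also: pathway stimulated with TNF alpha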; also: potency is read from the fitted curve at half-maximal effect).
A short description of assay [9]: Cell Proliferation Assay against the TMD8 Cell Line (AID 651645).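 Also: cells exposed to compound for 48 h before reading.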 The settings on record: TMD8 DLBCL cell line proliferation/viability; at 46.1 µM (top of the series). The essentials:
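Viability by CellTiter-Glo after 48 h compound exposure of 500 log-phase TMD8 cells per well (RPMI, 5% FBS). Percent activity scaled between DMSO (100%) and 9.2 uM final bortezomib (0%).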

Assay [10] is described as follows: Cell Proliferation Assay against the HBL1 Cell Line (AID 651646).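 Also: cells exposed to compound for 48 h before reading.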 Particulars: HBL1 DLBCL cells; at 46.1 µM (top of the series). In a few lines: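 HBL1, 500 cells/well, RPMI no phenol red + 5% FBS; cpd pinned, 48 h 37C/5% CO2; CellTiter-Glo, 15 min RT, luminescence. % activity: DMSO = 100%, bortezomib 9.2 uM final = 0%.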
Assay [11] in a line: Cell Proliferation Assay against the TMD8 Cell Line (Caspase readout at 16 hrs) (AID 651712). Also: potency is read from the fitted curve at half-maximal effect. In a few lines:
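Caspase-Glo luminescence after 16 h compound exposure of TMD8 cells, 37 °C, 5% CO2. Medium: RPMI without phenol red, 5% FBS. Normalisation: DMSO = 0%, bortezomib 9.2 uM final = 100%.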

Assay [12] can be described thus: qHTS assay for small molecule agonists of the antioxidant response element (ARE) signaling pathway (AID 651741; active = well fitted activation curve with a large enough effect in the signal ratio; the % refers to the signal ratio; also: potency is read from the fitted curve at half-maximal effect; as to activation: % of control where 0% means no effect). The essentials:
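HepG2 ARE-bla reporter cells, 2,000/well; 5 h settle at 37 C/5% CO2; compound pin transfer (23 nL, DMSO); 16 h at 37 C; LiveBLAzer B/G FRET substrate, 2 h RT; fluorescence intensity read.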

A short description of assay [13]: qHTS assay for small molecule activators of the p53 signaling pathway (AID 651743; active = well fitted activation curve with a large enough effect in the signal ratio, not every such curve was filed as active; the % refers to the signal ratio; also: % of control where 0% means no effect). Particulars: HCT-116 p53RE-bla, beta-lactamase FRET ratio, 16 h; activation: stronger effect = higher value. The essentials:
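Reporter: beta-lactamase driven by p53 response elements, stably integrated in HCT-116 cells. Cells seeded at 4,000/well, 5 h preincubation, compound (DMSO) 16 h at 37 C; B/G FRET substrate 2 h RT; fluorescence intensity read.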

Assay [14] is described as follows: qHTS assay for small molecule activators of the nuclear factor-kappa B (NF-kB) signaling pathway (AID 651749; active = well fitted activation curve with a large enough effect in the signal ratio; the % refers to the signal ratio; also: % of control where 0% means no effect). The settings on record: NF-kB-bla ME-180 cells, beta-lactamase FRET ratio, 16 h; stronger effect = higher value. In a few lines:
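NF-kB-bla ME-180 cells, 2,000/well; 23 nL compound or DMSO pinned; 16 hr, 37C/5% CO2; beta-lactamase FRET read-out.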

Assay [15] deals with Tumor necrosis factor (Homo sapiens) (UniProt P01375). The experiment in a line: qHTS assay to identify small molecules that stimulate Tumor Necrosis Factor-alpha (TNF-alpha) secretion (AID 651757; active = well fitted curve in the direction sought with a large enough effect in the signal ratio; the % refers to the signal ratio; also: 0% is about no effect). The essentials: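 Using 3000 THP-1 cells per well, compounds and controls were applied for 17 hrs at 37 C. Detection followed with two labeled anti-TNF-alpha antibodies (cryptate donor, XL665 acceptor) for 3 hr at room temperature, measured by TR-FRET.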
Sequence of Tumor necrosis factor (Homo sapiens) (P01375 whole entry, looked up): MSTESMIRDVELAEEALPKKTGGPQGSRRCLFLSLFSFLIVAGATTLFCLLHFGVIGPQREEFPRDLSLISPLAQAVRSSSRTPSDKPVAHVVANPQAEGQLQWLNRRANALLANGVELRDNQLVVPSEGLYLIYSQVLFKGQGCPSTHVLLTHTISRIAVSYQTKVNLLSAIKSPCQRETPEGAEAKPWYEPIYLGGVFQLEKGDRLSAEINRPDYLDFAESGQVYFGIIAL

Assay [16] deals with Nuclear receptor ROR-gamma (Homo sapiens) (UniProt P51449). Put plainly: qHTS assay for small molecule antagonists of the retinoid-related orphan receptor gamma (ROR-gamma) signaling pathway (AID 651802). Also: nearly all actives have a fitted effect of over 60% in size. Also: potency is read from the fitted curve at half-maximal effect. The essentials: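 Doxycycline-induced reporter activity in engineered CHO cells (TET-inducible ROR, RORE-LUC) was measured by luminescence after 16hr compound exposure at 37C.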
Sequence of Nuclear receptor ROR-gamma (Homo sapiens) (P51449 whole entry, looked up): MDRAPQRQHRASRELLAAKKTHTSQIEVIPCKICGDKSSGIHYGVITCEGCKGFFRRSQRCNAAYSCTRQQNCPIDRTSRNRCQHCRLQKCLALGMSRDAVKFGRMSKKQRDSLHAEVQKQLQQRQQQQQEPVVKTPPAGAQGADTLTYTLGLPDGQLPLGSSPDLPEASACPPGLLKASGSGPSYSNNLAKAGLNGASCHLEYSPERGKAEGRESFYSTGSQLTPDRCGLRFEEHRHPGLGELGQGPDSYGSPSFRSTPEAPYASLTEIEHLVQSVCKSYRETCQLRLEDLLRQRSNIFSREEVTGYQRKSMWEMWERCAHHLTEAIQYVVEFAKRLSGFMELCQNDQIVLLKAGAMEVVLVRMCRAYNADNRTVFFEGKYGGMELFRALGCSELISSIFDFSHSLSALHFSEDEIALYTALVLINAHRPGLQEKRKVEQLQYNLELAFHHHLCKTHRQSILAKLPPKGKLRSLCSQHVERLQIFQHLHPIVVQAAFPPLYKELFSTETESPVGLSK

Assay [17] can be described thus: qHTS assay to identify small molecules that stimulate interleukin-8 (IL-8) secretion (AID 651758; active = well fitted activation curve with a large enough effect in the signal ratio; the % refers to the signal ratio; also: 0% is about no effect). In a few lines: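 Compounds are added to THP-1 cells (2000 per well) and left 16 hrs at 37 C. A labeled anti-IL-8 antibody pair is then added, and IL-8 secretion is measured by time-resolved FRET after 1-3 hrs at room temperature.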
Assay [18] can be described thus: Cell Proliferation Assay against the TMD8 Cell Line (Caspase readout at 8 hrs) (AID 651713).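 Also: 0% = DMSO and 100% = 9.2 µM bortezomib caspase signal.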 The essentials:
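Luminescent caspase 3/7 assay; TMD8 cells, 8 h treatment at 37C, 5% CO2. Normalisation: DMSO 0%, 9.2 uM bortezomib 100%.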

Sequence of Glucagon-like peptide 1 receptor (Homo sapiens) (P43220 whole entry, looked up): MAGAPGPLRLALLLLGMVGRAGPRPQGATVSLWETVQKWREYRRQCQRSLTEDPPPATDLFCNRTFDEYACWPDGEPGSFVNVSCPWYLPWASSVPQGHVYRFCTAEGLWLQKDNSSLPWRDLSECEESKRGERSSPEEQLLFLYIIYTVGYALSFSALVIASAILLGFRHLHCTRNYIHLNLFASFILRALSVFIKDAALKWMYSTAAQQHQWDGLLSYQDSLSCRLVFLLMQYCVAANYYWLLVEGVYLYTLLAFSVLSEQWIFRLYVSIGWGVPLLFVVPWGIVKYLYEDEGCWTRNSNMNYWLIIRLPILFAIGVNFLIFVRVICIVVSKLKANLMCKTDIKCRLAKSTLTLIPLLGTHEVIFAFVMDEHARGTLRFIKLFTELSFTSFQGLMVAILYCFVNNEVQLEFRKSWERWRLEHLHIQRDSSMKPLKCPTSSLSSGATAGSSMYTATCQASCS

Turning to `C[C@@H]1O[C@@H](O[C@H]2C[C@@H](O)[C@]3(CO)[C@H]4[C@H](O)C[C@]5(C)[C@@H](C6=CC(=O)OC6)CC[C@]5(O)[C@@H]4CC[C@]3(O)C2)[C@H](O)[C@H](O)[C@H]1O`, the outcome in assay [1], in assay [2] and in assay [3] was inactive. Further, the Potency result in [4] was “inactive”. The activation in assay [5] was 6.71% (inactive). In addition, the max response in [6] is -0.456% (inactive).

With `CCCN1CCC[C@@H]2Cc3[nH]ncc3C[C@H]21`, the molecule was classed as inactive in [1], in assay [2] and in assay [3].

`Cc1ccc(S(=O)(=O)N[C@@H](CCCCN)C(=O)CCl)cc1`: the molecule was classed as inactive in [1], in assay [2] and in assay [3]. In assay [4], the Potency result was “inactive”.

Regarding `CC(CCc1ccccc1)NC(C)C(O)c1ccc(O)cc1` (stereo unspecified), the result in assay [1] and in assay [3] was inactive. Further, the Potency entry in assay [4] is “inactive”.

Regarding `Cc1cc2c(C(C)C)c(O)c(O)c(C=O)c2c(O)c1-c1c(C)cc2c(C(C)C)c(O)c(O)c(C=O)c2c1O`, the results for the Potency in assay [7] and in [8] were 4.69 µM (active) and 5.95 µM (active), respectively.

In the case of `CCC1(C2=NCCN2)Cc2ccccc2O1` (stereo unspecified), the molecule was called inactive in [1], in assay [2] and in [3]. Further, in [4], the Potency entry is “inactive”.

Turning to `Cn1cc(C2=C(c3cn(C4CCN(Cc5ccccn5)CC4)c4ccccc34)C(=O)NC2=O)c2ccccc21`, the Potency entry in assay [7] is “inactive”. The Potency in assay [8] is 6.68 µM (active); in [11], 16.6 µM (active). Further, in [9], the viability (% of control) was determined as 3.76%. Besides, the viability, percent of control in assay [10] was determined as 33.2%.

Consider `O=C1NCN(c2ccccc2)C12CCN(CC1COc3ccccc3O1)CC2` (stereo unspecified), for which the outcome in assay [1], in assay [2] and in [3] was inactive. Also, the Potency result in assay [4] is “inactive”.

For the molecule `CNCC(O)c1ccc(O)cc1` (stereo unspecified), the molecule was called inactive in assay [1], in assay [3] and in assay [15]. Moreover, the Potency entry in assay [4], in assay [12] and in assay [16] was “inactive” throughout. Besides, the values for the activation in assay [13], in [14] and in assay [5] were -2.83% (inactive), -1.11% (inactive) and -0.394% (inactive), respectively. Moreover, the max response in [6] was -4.08% (inactive).

Regarding `CCCN1CCC[C@@H]2Cc3nc(N)ncc3C[C@H]21`, the molecule was called inactive in [1], in assay [2] and in [3].

For `N#CC(C#N)=Cc1ccc(O)c(O)c1`, the outcome in assay [1], in assay [2] and in assay [3] was inactive. Besides, the Potency entry in assay [4] was “inactive”.

Regarding `CCCC(C)(COC(N)=O)COC(=O)NC(C)C` (stereo unspecified), the outcome in assay [1], in assay [2], in assay [3] and in assay [15] was inactive. For the same molecule, the Potency entry in assay [4], in [12], in assay [17] and in assay [16] was “inactive” throughout. Further, the activation in assay [13] is 1.85% (inactive) and -3% (inactive); in assay [5] it was 0.419% (inactive) and -1.4% (inactive). In assay [6], the max response is -0.746% (inactive) and -1.22% (inactive).

With `NCC(O)c1ccc(O)cc1` (stereo unspecified), the result in assay [1], in assay [2], in assay [3] and in [15] was inactive. In addition, the Potency entry in assay [12], in assay [17] and in assay [16] was “inactive” each time. For the same molecule, the results for the activation in assay [13], in assay [14] and in [5] were -5.43% (inactive), -2.66% (inactive) and -0.493% (inactive), respectively. The max response in [6] is -2.88% (inactive).

For the molecule `NN=C(N)N`, the molecule was classed as inactive in [1], in [2] and in [3]. Also, the Potency result in assay [4] was “inactive”.

Turning to `NCC(CC(=O)O)c1ccc(Cl)cc1` (stereo unspecified), the molecule was called inactive in assay [1], in [2] and in [3]. Besides, in assay [4], the Potency entry is “inactive”.

As to `COc1ccc(C(CN(C)C)C2(O)CCCCC2)cc1` (stereo unspecified), the result in [1], in [2] and in assay [3] was inactive.

For the molecule `O=c1[nH]c2ccccc2n1CCCN1CCC(n2c(=O)[nH]c3cc(Cl)ccc32)CC1`, the molecule was classed as inactive in assay [1], in [2] and in assay [3]. In addition, the Potency entry in [4] is “inactive”.

`Oc1cccc2cccnc12`: the Potency in assay [12] is 37.6 µM (active) and 66.8 µM (active); in assay [16] it was “inactive and 3.35 µM (active)”. Besides, the activation in assay [13] was -0.845% (inactive) and 2.31% (inactive); in [5], 0.681% (inactive) and 3.98% (inactive). Moreover, the molecule was classed as inactive in assay [15]. Besides, the Potency result in [17] was “inactive”. Moreover, in assay [6], the max response is -5% (inactive) and -2.57% (inactive).

`CN(C)CCN(C)CCc1ccc(Cl)c(Cl)c1`: the Potency result in [7], in [11] and in assay [18] was “inactive” in each case. Also, in assay [9], the viability (% of control) stood at 74%. Further, the viability, percent of control in assay [10] is 73.4%.

Turning to `CS(=O)c1ccc(-c2nc(-c3ccc(F)cc3)c(-c3ccncc3)[nH]2)cc1` (stereo unspecified), the viability (% of control) in [9] stood at 92.2%. For the same molecule, in assay [10], the viability, percent of control turned out to be 100%.

With `COC1(CS(=O)c2ccccc2)CCN(CCc2c[nH]c3ccc(F)cc23)CC1` (stereo unspecified), the Potency result in assay [7], in assay [8], in assay [11] and in assay [18] was “inactive” in each case. Moreover, in [9], the viability (% of control) was 79.9%. Besides, the viability, percent of control in assay [10] stood at 108%.

On to `Cn1c(CCCC(=O)O)nc2cc(N(CCCl)CCCl)ccc21`, for which the Potency entry in [7], in assay [8], in assay [11] and in assay [18] was “inactive” throughout. For the same molecule, the viability (% of control) in assay [9] came out at 95.4%. Besides, in [10], the viability, percent of control stood at 108%.
